KCNQ2 pot: KCNQ2 (rat) channel potentiation; actives 0.54% (n = 310,000); CHO-K1 KCNQ2, FluxOR thallium flux fluorescence; hits give high values; B-score at 10 µM;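 active means fluorescence ratio B-score at least 3 SD of library B-scores, with initial fluorescence B-score within 3 of them, cut at about 5.3 in these data; same plate scores as AID 2156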;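 further: B-score of peak minus minimum over baseline fluorescence ratio after K+ and Tl+ stimulus; positive B-score means potentiation of KCNQ2 with more thallium influx and brighter signal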
Target sequence (O88943 whole entry, looked up): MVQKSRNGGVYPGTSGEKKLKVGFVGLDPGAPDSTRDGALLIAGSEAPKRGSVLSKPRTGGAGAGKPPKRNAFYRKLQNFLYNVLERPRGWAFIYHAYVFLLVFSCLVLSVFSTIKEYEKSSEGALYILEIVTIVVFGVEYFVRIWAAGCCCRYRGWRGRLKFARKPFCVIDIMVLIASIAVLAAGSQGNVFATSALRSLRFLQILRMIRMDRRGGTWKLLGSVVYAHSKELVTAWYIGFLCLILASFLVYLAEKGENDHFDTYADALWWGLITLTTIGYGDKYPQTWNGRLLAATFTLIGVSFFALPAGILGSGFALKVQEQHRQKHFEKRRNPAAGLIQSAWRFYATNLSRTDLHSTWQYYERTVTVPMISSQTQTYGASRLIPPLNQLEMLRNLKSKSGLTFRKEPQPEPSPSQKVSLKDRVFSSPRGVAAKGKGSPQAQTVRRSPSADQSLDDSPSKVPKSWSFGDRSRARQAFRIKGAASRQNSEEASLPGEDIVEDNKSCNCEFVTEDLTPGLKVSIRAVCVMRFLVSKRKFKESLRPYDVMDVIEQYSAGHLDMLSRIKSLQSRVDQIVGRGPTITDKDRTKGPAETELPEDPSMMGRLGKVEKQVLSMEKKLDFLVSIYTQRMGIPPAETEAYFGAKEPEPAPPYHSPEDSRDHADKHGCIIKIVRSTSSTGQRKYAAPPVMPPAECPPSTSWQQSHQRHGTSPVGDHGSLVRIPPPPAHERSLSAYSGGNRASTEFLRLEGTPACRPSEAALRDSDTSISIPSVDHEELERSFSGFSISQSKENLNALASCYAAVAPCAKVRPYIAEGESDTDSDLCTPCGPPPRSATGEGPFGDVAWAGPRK
KCNQ2 inh: KCNQ2 (rat) channel inhibition. O88943. CHO-K1 KCNQ2, FluxOR thallium flux, 20 min; hits give low values. B-score at 10 µM. actives 1.1% (n = 310,000). AID 2156;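 active means fluorescence ratio B-score at most minus 3 library SDs, with starting brightness B-score within 2 library SDs, cut at about -5.5 in these data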
Each line names hits and unclear results; the compound was inactive in the other large screens. The list is not random: actives were taken first. Their share in the collection is about 1.6%.

CC1(C)CC(N2CCCC2)=CC(=[N+]2CCCCCC2)C1	none
Cc1[nH]c2ccc(C(=O)N3CCN(c4ccccc4Cl)CC3)cc2c1C	KCNQ2 inh -6.55
CCn1c(CN2CCOCC2)nnc1SCC(=O)Nc1cccc(C)c1	none
CCCCNC(=O)COC(=O)CNC(=O)c1cc(Cl)cc([N+](=O)[O-])c1	none
Cc1cc(C)c2c(n1)SCC(=O)N2CC(=O)Nc1c(C)cccc1C	none (no result: KCNQ2 pot)
Cc1ccc(NC(=O)Cn2nnc(C(=O)NCc3ccc(Cl)cc3)c2N)cc1F	none (no result: KCNQ2 pot)
O=C(CN1CCN(S(=O)(=O)c2ccccc2)CC1)Nc1ccc([N+](=O)[O-])cc1	none (no result: KCNQ2 pot)
CCC(Oc1ccccc1)C(=O)Nc1ccccc1N1CCCC1 (configuration not stated)	none (no result: KCNQ2 pot)
Clc1ccc(-c2nc(NCCCN3CCOCC3)c3ccccc3n2)cc1	KCNQ2 inh -7.9
CCN1CCN(S(=O)(=O)c2ccc(Cl)c(C(=O)NC(C)c3ccccc3Cl)c2)CC1 (configuration not stated)	none (no result: KCNQ2 pot)
Cc1ccc(NC(=O)c2ccccn2)c(Br)c1	none (no result: KCNQ2 pot)
COc1cc(C=C(c2nc3ccccc3s2)c2nc3ccccc3s2)ccc1O	KCNQ2 inh -6
CC(C)(C)c1ccc(C(=O)NNC(=O)c2cccc(Br)c2)cc1	none
CCc1nnc(NC(=O)c2cc(C)nc3ccccc23)s1	KCNQ2 inh -6.33
CN(CC(=O)Nc1cccc(F)c1)C(=O)c1ccccc1CCc1ccccc1	KCNQ2 inh -6.24
OC(CNCc1ccco1)COc1ccccc1 (configuration not stated)	none (no result: KCNQ2 pot)
CC1CCN(CCCNC(=O)c2ccc3c(=O)n(Cc4ccc(Cl)cc4)c(=S)[nH]c3c2)CC1	KCNQ2 inh -5.88
Cc1ccc(OCC(=O)N2CCCC(CCC(=O)N(C)CCc3ccccn3)C2)cc1 (configuration not stated)	none (no result: KCNQ2 pot)
Cc1cccc(N=Cc2cc(Br)cc(Cl)c2O)c1	KCNQ2 pot 9.35
N/C(CC(=O)NC1CCCCC1)=N\OCC(=O)Nc1ccc(Cl)c(Cl)c1	none (no result: KCNQ2 pot)
CCOC(=O)C1CCN(Cc2ccccn2)CC1	none (no result: KCNQ2 pot)
O=C(Cn1nc(-c2ccccc2)nc1-c1ccccc1)OC1CCCCC1	KCNQ2 inh -6.1
O=C(NCCCC(NC(=O)OCc1ccccc1)C(=O)O)OCc1ccccc1 (configuration not stated)	none
Cc1ccc(NC(=O)CSc2nn(-c3ccc(Cl)cc3)c(=S)s2)cc1S(=O)(=O)N(C)C	KCNQ2 inh -7.14
CC(=O)c1ccc(C(=O)N2CCCC(CNC(=O)c3ccccc3Cl)C2)cc1 (configuration not stated)	none (no result: KCNQ2 pot)
O=C(c1ccc(COc2ccccc2Cl)o1)N1CCN(c2ccccc2)CC1	KCNQ2 inh -6.04
CCOc1ccc(C(=O)Nc2cc(C)on2)cc1OCC	none
O=C(/C=C/c1ccccc1)N1CCN(c2ccc([N+](=O)[O-])c(N3CCOCC3)c2)CC1	KCNQ2 inh -6.4
Cc1ccc(CC(=O)NC(C)CCc2ccccc2)cc1 (configuration not stated)	none (no result: KCNQ2 pot)
O=C(Nc1ccccc1N1CCCC1)c1ccccc1Cl	KCNQ2 inh -6.08
Cc1ccccc1Cn1ccc(-c2ccc3c(c2)OCO3)n1	KCNQ2 inh -6.7
COc1ccc(Cc2nc(C(=O)Nc3ccc(Cl)cc3)cs2)cc1	KCNQ2 inh -5.82
O=C(COC(=O)c1ccc2[nH]c3c(c2c1)CCCC3)Nc1ccccc1	none
COC(=O)CSc1nc(C2CC2)cc(C(F)(F)F)c1C#N	none
CCn1c(=O)c2c(nc(SCC(=O)NC3CCCC3)n2C)n(C)c1=O	none (no result: KCNQ2 pot)
CCN(CCCNC(=O)CCCN1C(=O)COc2ccc(C)cc21)c1cccc(C)c1	KCNQ2 inh -6.31
Cc1ccc(C(C[N+](=O)[O-])c2c(N)n(C)c(=O)n(C)c2=O)cc1 (configuration not stated)	KCNQ2 inh -8.04
COc1cc2ccc(=O)oc2c(CC=C(C)C)c1OC	none
Cc1noc(C)c1S(=O)(=O)N(CC(=O)NC1CCC(C)CC1)c1ccc(C(C)C)cc1 (configuration not stated)	KCNQ2 inh -7.1
O=C(O)Cn1c(=O)c2c3c(sc2n(Cc2ccccc2F)c1=O)CCCC3	KCNQ2 inh -6.25
Nn1c(SC/C=C/c2ccccc2)nnc1-c1ccncc1	none (no result: KCNQ2 pot)
Cc1ccc(SCc2c(-c3ccccc3)nn(C)c2Cl)cc1	none (no result: KCNQ2 pot)
CCn1c(=O)c(C(=O)NCc2ccccc2)c(O)c2ccccc21	none (no result: KCNQ2 pot)
Brc1ccc2c(c1)OCCOCCOCCOCCOCCOCCO2	none (no result: KCNQ2 pot)
COc1cc(-c2csc(N3CCOCC3)n2)cc(OC)c1OC	none
CCOc1ccc(/C=N/NC(=O)CSc2n[nH]c(=O)[nH]c2=O)cc1OC	none
c1ccc(-c2nccc3ccccc23)cc1	none
COc1ccc(C(CNC(=O)c2ccc3c(c2)C(=O)N(CCC(C)C)C3=O)N2CCOCC2)cc1 (configuration not stated)	KCNQ2 inh -5.8
CCn1c(=O)c(C(=O)NCc2cccnc2)c(O)c2ccccc21	none
COc1cc(OC)c(C(=O)N2CCN(c3ccccn3)CC2)cc1OC	none (no result: KCNQ2 pot)
Cc1sc2nc(CSc3ccccc3)nc(N3CCC(C(N)=O)CC3)c2c1C	none
CCCCC1(Cc2cccc([N+](=O)[O-])c2)C(=O)N(c2ccccc2)N(c2ccccc2)C1=O	KCNQ2 inh -6.93
COc1ccc(-n2ncc3c2CC(C)(C)CC3NC(=O)c2ccc(OC)o2)cc1 (configuration not stated)	none
O=c1c2ccccc2nc(-c2ccco2)n1Cc1ccccc1	none (no result: KCNQ2 pot)
CCCCN(CCCC)CCNC(=O)CN1C(=O)COc2ccc(S(=O)(=O)N3CCC(C)CC3)cc21	none (no result: KCNQ2 pot)
COc1ccc(CNCc2cc3c(cc2[N+](=O)[O-])OCO3)cc1	none
CCCOC(=O)Nc1sc2c(c1C(N)=O)CCCC2	none
O=C(Nc1cccc(OCC(=O)N2CCOCC2)c1)c1ccc(C(F)(F)F)cc1	none
CCn1c(SCC(=O)N2CCC(C)CC2)nc2c(c1=O)SC(C)C2 (configuration not stated)	none (no result: KCNQ2 pot)
CCOC(=O)C1CCN(c2ccccc2CN2CCN(c3ccccc3OCC)CC2)CC1	KCNQ2 inh -7.18
Cn1cc([N+](=O)[O-])c(C(=O)Nc2cc(Oc3ccccc3)cc([N+](=O)[O-])c2)n1	none
CN(C)c1ccnc(NCc2ccccc2)c1C#N	none
CSc1ccccc1C(=O)N(CC1CCCO1)c1c(N)n(Cc2ccccc2)c(=O)[nH]c1=O (configuration not stated)	none (no result: KCNQ2 pot)
CN(CCc1ccccc1)C(=O)c1cc(COc2cccc(C(F)(F)F)c2)on1	KCNQ2 inh -5.5
CCOC(=O)c1cc2c(=O)c3cc(C)ccc3oc2nc1C	none
COc1ccccc1Nc1nc(-c2cccc([N+](=O)[O-])c2)cs1	none
CCc1nc2ccccc2c(C(=O)OCC(=O)N2CC(C)OC(C)C2)c1C (configuration not stated)	none
Cc1cc(C(=O)NCC(=O)OC(C(=O)Nc2cc(C(F)(F)F)ccc2Cl)c2ccccc2)ccc1[N+](=O)[O-] (configuration not stated)	KCNQ2 inh -5.79
CC(=O)Oc1c(-c2ccco2)oc2ccccc2c1=O	KCNQ2 pot 5.91
CCN(CC)CCCN1CC(=O)N2[C@@H](Cc3c([nH]c4ccccc34)C2(C)C)C1=O	none
CN(C)c1cccc(C(=O)NC2CCCc3ccccc32)c1 (configuration not stated)	KCNQ2 inh -6.49
CCN(CC)CCN1C(=O)C(O)=C(C(=O)c2cc3cccc(OC)c3o2)C1c1cccs1 (configuration not stated)	none (no result: KCNQ2 pot)
CCc1ccc(C(=O)c2ccccc2C(=O)O)s1	none (no result: KCNQ2 pot)
COC(=O)c1ccc(COc2cc(C)ccc2C)o1	none (no result: KCNQ2 pot)
CCN(CC)S(=O)(=O)c1ccc(-c2nnc(SC)o2)cc1	none
CCc1ccccc1Nc1cc(C(=O)NCc2ccccn2)c2ccccc2n1	KCNQ2 inh -5.9

Screens deposited in PubChem BioAssay by Johns Hopkins Ion Channel Center.
